High-throughput results as filed in PubChem BioAssay.
Sampled rows, rich in hits. Any-hit rate of the full collection: about 2.9%.
ADAM10 inh – inhibits human ADAM10 | AID 720582 | inhibition, % at 7 µM | actives 0.62% (n = 370,000) | O14672 | recombinant ADAM10, EDANS/DABCYL FRET peptide cleavage, 3 h;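 active = inhibition above a per-campaign cutoff equal to the mean of compounds falling between control-based bounds plus 3 SD, cut at about 20% in these data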;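 note: 0% = DMSO wells while the 100% control is not disclosed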
PLCg1 inh – inhibitors of human phospholipase C gamma1. P19174. purified PLC-gamma1, fluorogenic substrate, fluorescence. inhibition, % at 12.2 µM. actives 0.84% (n = 370,000); in the data active = inhibition above about 9.5%
Target sequence (P19174 whole entry, looked up): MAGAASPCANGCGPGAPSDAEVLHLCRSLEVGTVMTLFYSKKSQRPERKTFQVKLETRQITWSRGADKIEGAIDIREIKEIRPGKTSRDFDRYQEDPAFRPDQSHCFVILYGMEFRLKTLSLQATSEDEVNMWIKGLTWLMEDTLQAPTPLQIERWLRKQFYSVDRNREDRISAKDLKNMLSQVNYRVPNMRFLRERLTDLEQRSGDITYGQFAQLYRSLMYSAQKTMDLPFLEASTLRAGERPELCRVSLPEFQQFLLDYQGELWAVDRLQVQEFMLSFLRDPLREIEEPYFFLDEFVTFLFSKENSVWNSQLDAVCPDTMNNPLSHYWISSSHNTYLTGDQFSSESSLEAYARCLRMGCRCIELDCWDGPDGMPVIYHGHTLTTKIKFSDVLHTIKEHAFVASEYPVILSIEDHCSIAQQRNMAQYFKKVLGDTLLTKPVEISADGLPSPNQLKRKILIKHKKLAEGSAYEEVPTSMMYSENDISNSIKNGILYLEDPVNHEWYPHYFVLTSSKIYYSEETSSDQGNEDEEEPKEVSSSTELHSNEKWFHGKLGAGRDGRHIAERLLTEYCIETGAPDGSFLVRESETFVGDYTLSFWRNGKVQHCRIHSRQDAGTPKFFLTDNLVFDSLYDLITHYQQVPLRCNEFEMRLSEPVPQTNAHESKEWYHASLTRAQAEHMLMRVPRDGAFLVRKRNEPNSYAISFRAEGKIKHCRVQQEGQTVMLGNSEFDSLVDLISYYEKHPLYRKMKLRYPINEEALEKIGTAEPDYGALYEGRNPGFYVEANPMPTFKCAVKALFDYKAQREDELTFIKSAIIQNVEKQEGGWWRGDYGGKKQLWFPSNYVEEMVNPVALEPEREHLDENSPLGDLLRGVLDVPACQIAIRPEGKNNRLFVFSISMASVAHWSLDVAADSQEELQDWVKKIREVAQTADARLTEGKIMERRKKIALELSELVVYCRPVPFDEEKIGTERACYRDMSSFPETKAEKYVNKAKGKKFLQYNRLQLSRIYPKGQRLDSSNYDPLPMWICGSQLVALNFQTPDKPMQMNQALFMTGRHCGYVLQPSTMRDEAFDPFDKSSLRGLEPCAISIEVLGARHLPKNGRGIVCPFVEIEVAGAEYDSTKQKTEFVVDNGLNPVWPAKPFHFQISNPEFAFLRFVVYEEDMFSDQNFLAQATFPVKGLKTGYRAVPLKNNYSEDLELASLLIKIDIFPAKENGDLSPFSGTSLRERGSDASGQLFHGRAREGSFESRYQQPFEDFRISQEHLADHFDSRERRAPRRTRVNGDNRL
PLCb3 inh – blocks human PLC-beta3 enzyme activity; inhibition, % at 12.2 µM; Purified PLC-beta3, fluorogenic substrate, fluorescence; AID 720704; Q01970; actives 0.18% (n = 370,000); in the data active = inhibition above about 11%;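 note: 0% = median of compound wells on plate and 100% = full blocker control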
proKLK7 act – activates the human kallikrein-7 zymogen | P49862 | purified proKLK7, EDANS-DABCYL substrate fluorescence; 100% is mature enzyme control, 0% vehicle | activation, % at 7 µM | actives 0.9% (n = 370,000);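 active = activation above the mean of all tested compounds plus 3 SD, computed per campaign excluding outliers beyond control limits, cut at about 13% in these data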
ADAM17 inh – ADAM17 inhibition, QFRET primary screen | P78536 | recombinant ADAM17, EDANS/DABCYL FRET peptide cleavage | inhibition, % at 6.95 µM | actives 0.83% (n = 370,000);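 active = inhibition above the mean of compounds lying between control limits plus 3 SD, set per campaign, cut at about 8.5% in these data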;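 note: 0% = DMSO-only wells as the low control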
ADAM10 confirm – confirmation of inhibitors of human ADAM10; inhibition, % at 6.95 µM; actives 1% (n = 2,100); AID 743208; ADAM10 QFRET peptide cleavage, EDANS fluorescence; shares compounds with ADAM10 inh;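 active = inhibition above about 20% chosen separately for each screening run, limit read from the data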;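 note: 0% = DMSO wells and 100% = marimastat wells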
ADAM17 counter – counter-screen for ADAM10 exosite inhibitors: inhibitors of human ADAM17; shares compounds with ADAM10 inh; ADAM17 QFRET peptide cleavage, EDANS fluorescence; inhibition, % at 6.95 µM; actives 0.5% (n = 2,100); AID 743214;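 active = mean triplicate inhibition above the solvent-only control wells' mean plus 3 SD, cut at about 12% in these data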;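 note: 0% = DMSO wells and 100% = marimastat wells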
* marks the source's active call; other numbers are inactive results; i = inactive; . = no result given.

SMILES	ADAM10 inh	PLCg1 inh	PLCb3 inh	proKLK7 act	ADAM17 inh	ADAM10 confirm	ADAM17 counter
COc1ccc(S(=O)(=O)N2CCOCC2)cc1C(=O)Nc1ccc(N2CCCCCC2)cc1	20*	-73	-109	-1	4	8	4
COC(=O)C1CN(Cc2ccc(C)cc2)CCS(=O)(=O)N1Cc1cn(Cc2ccc(C)cc2)nn1 (stereo not drawn)	5	3	1	0	3	.	.
S=c1[nH]nc(-c2cc(-c3ccsc3)n[nH]2)n1-c1cccc2ccccc12	23*	-2	-2	-1	1	3	2
CCCCCCCCN1C(=O)[C@@H](CC(=O)NCc2ccc(OC)c(OC)c2)C[C@@]2(C(=O)OC)C1=C[C@H](C1CCCC1)O[C@@H]2C	-5	3	3	0	3	.	.
CCOC(=O)Nc1nc(-c2ccccc2)c(C(=O)c2ccc(Cl)cc2)s1	21*	-5	-13	-1	7	8	3
CCCCC(=O)N(C)c1c(C)nc2ccc(C(=O)N3CCN(S(=O)(=O)CC)CC3)cn12	-15	0	3	-1	1	.	.
Cc1ccc(C2C(/C=C3/SC(=S)NC3=O)=C(c3cccs3)Oc3ccccc32)cc1 (stereo not drawn)	20*	1	-3	0	5	14	2
CCN(CC(=O)NCc1ccc(Cl)cc1)C(=O)/C=C/c1cc(OC)c(OC)c(OC)c1	-96	-34	-61	2	-35	.	.
O=C(NCCc1ccccc1)c1oc2ccccc2c1COc1ccccc1	20*	2	3	-1	7	6	3
COc1ccccc1N1C(=O)C(Cl)=C(Nc2ccccc2O)C1=O	22*	-8	-9	0	7	14	5
C[C@H]1CCCCO[C@H](CN(C)C(=O)Nc2ccc(F)cc2)[C@@H](C)CN([C@@H](C)CO)C(=O)c2cc(NC(=O)Nc3ccc4c(c3)OCO4)ccc2O1	23*	2	1	0	8	10	3
CC(=O)N1CCN(C2=Nc3ccccc3Sc3ccccc32)CC1	3	3	2	0	3	.	.
O=[N+]([O-])c1ncccc1OCCOc1ccc(Cl)cc1Cl	2	0	-2	.	-1	.	.
O=C(O)c1ccc(C#Cc2cccc(F)c2)cn1	26*	-1	-1	0	-3	1	1
O=C(COc1ccc(S(=O)(=O)NC2CCCCC2)cc1Cl)NCC1CCCO1 (stereo not drawn)	6	2	4	1	-1	.	.
COc1ccc2c(CC(=O)N[C@@H](Cc3ccccc3)C(=O)O)cc(=O)oc2c1C	i	-158	-220	6	-442	.	.
C=CCN=C1NC(c2cccc(C(F)(F)F)c2)C(C(=O)OC)=C(C)N1Cc1ccccc1C(F)(F)F (stereo not drawn)	6	3	2	1	4	.	.
Cc1ccc(-c2cc(C(=O)NN=C/C=C/c3ccco3)[nH]n2)cc1C	20*	0	-12	0	6	8	4
COc1ccc(/C=C/c2c([N+](=O)[O-])c(=O)n(C)c(=O)n2C)cc1	-4	4	-4	0	-2	.	.
O=C(COc1ccc(/C=N/NC(=O)c2ccncc2)cc1)Nc1cccc([N+](=O)[O-])c1	6	-6	-15	-1	0	.	.
Cc1nn(CC(=O)N2CCN(c3ccccc3)CC2)c(C)c1[N+](=O)[O-]	-4	0	-6	0	-1	.	.
CC(O)(c1ccccc1)c1nc(-c2csc3ccccc23)cs1 (stereo not drawn)	21*	4	7	0	7	5	2
Cc1ccc(OCCCC(=O)NNC(=O)c2ccncc2)cc1	-9	2	-4	0	-1	.	.
CC(C)C[C@H](NC(=O)c1[nH]cnc1C(=O)N[C@@H](C)c1ccccc1)C(=O)OC(C)(C)C	24*	2	-2	0	8	4	2
Cc1cc(C(=O)Nc2ccc(Cl)c(Cl)c2)n(-c2ccccc2)n1	5	0	1	0	4	.	.
SMILES	ADAM10 inh	PLCg1 inh	PLCb3 inh	proKLK7 act	ADAM17 inh	ADAM10 confirm	ADAM17 counter
Cc1occc1C(=O)NNC(=O)C(c1ccccc1)c1ccccc1	28*	5	4	1	5	-1	0
Cc1nc(-[n+]2nc(-c3ccncc3)nn2-c2ccccc2)sc1C	-5	7	7	-1	-1	.	.
COc1ccc(NS(=O)(=O)c2cccc(N3CC(O)=C(c4ccccc4)C3=N)c2)cc1	65*	-2	1	0	-1	2	0
Cc1ccc2c(c1)/C(=C/c1ccc(F)cc1)C(=O)N2	22*	-7	-6	-1	3	1	0
COc1ccccc1C=C1CCc2ccccc2C1=O	-1	1	1	-1	0	.	.
CCC(=C(c1ccc(OC)cc1)c1ccc(OC)cc1)c1cn(CC(O)CN2CCN(C)CC2)c2ccccc12 (stereo not drawn)	25*	-8	-12	0	1	5	2
CC(O)(c1cccc(F)c1)c1nc(-c2cc3ccccc3o2)cs1 (stereo not drawn)	22*	0	0	0	6	6	2
Cc1ccc(S(=O)(=O)n2c(C)nc3ccccc32)cc1	5	-3	-6	1	0	.	.
COC(C(=O)N1CCC(n2nccc2NC(=O)C2CC2)CC1)c1ccccc1 (stereo not drawn)	1	0	-5	0	-1	.	.
CCc1ccc([C@H]2[C@@H]3C(=O)C[C@@H]4C(=O)N(Cc5ccccc5)C(=O)[C@@H]4[C@@H]3CN2S(=O)(=O)c2ccc(C)cc2)cc1	23*	0	1	0	4	6	2
CC(C)C[C@H](NC(=O)c1[nH]cnc1C(=O)N[C@@H](C)C(=O)OC(C)(C)C)C(=O)OCc1ccccc1	21*	6	3	0	12*	4	1
COc1ccc(N(C)S(=O)(=O)c2cccc(C(=O)Nc3ccc(-n4cnnn4)cc3)c2)cc1	-1	0	-1	1	-1	.	.
CCOc1ccc(NC(=O)CSc2nnc(-c3n[nH]c4c3CCC4)n2N)cc1	-1	3	3	-1	1	.	.
Cc1ccccc1-n1c(Cn2c(=O)sc3ccccc32)nnc1SC(C)C	78*	0	1	0	-1	-1	0
